Records with an inconclusive call do not appear. Calls of active or inactive are those of the source. Calls follow the shape of the dose curve; as a rule, active = well fitted curve in the direction sought with a large enough effect; inconclusive = small, poorly fitted or top-dose-only effect, or another doubt; inactive = no such curve, though single readings can be large; an effect the other way counts as inactive or inconclusive.

Test [1] in a line: qHTS of pediatric cancer cell lines to identify multiple opportunities for drug repurposing: Primary screen for Saos-2 cells (AID 1347097). Also: nearly all actives have a fitted effect of over 40% in size. A digest of the protocol: (§1)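 Plated cells (500-1,000 per well, growth media) were allowed to settle for 5 hours, treated with compound dilutions for 48 hours, then lysed with CellTiter-Glo for 15 min at room temperature before luminescence reading.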

Test [2] in a line: qHTS of pediatric cancer cell lines to identify multiple opportunities for drug repurposing: Primary screen for SK-N-SH cells (AID 1347098). Also: nearly all actives have a fitted effect of over 65% in size. A digest of the protocol: (§2)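 Cells (500-1,000/well) rested 5 h, then received compounds for 48 h; metabolically active cells were measured by CellTiter-Glo luminescence. Final concentrations spanned up to 46 µM (MIPE, 11-point) or 0.59 nM-46 µM (NPC, 8-point) in primary screens, 11-point in follow-ups.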
(In general: qHTS replaces the single test concentration by a dilution series.)

Test [3] is described as follows: qHTS of pediatric cancer cell lines to identify multiple opportunities for drug repurposing: Primary screen for NB1643 cells (AID 1347099). Also: nearly all actives have a fitted effect of over 50% in size. Summed up:
as §1

Test [4] in a line: qHTS of pediatric cancer cell lines to identify multiple opportunities for drug repurposing: Primary screen for LAN-5 cells (AID 1347100). A digest of the protocol:
as §2

Test [5] is described as follows: qHTS of pediatric cancer cell lines to identify multiple opportunities for drug repurposing: Primary screen for BT-12 cells (AID 1347101). Also: nearly all actives have a fitted effect of over 25% in size. A digest of the protocol: as §2
Test [6] can be described thus: qHTS of pediatric cancer cell lines to identify multiple opportunities for drug repurposing: Primary screen for Rh18 cells (AID 1347102). Also: nearly all actives have a fitted effect of over 65% in size. Summed up:
as §2

Test [7] can be described thus: qHTS of pediatric cancer cell lines to identify multiple opportunities for drug repurposing: Primary screen for control Hh wild type fibroblast cells (AID 1347106). Also: nearly all actives have a fitted effect of over 55% in size. A digest of the protocol:
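Viability after 48 h compound treatment at 37C, 500-1,000 cells/well, read as ATP luminescence with CellTiter-Glo. Primary screens used 11-point (MIPE, 0.78 nM-46 µM) or 8-point (NPC, 0.59 nM-46 µM) final concentrations; follow-up screens used 11-point dilutions.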

A short description of test [8]: qHTS of pediatric cancer cell lines to identify multiple opportunities for drug repurposing: Primary screen for Rh30 cells (AID 1347107). Also: nearly all actives have a fitted effect of over 75% in size. Summed up:
as §2

Test [9] is described as follows: qHTS of pediatric cancer cell lines to identify multiple opportunities for drug repurposing: Confirmatory screen for SK-N-MC cells (AID 1347111).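 Also: cells exposed to compound for 48 h before the readout; nearly all actives have a fitted effect of over 70% in size.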 Summed up:
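Seed 500-1,000 cells/well; rest 5 h at 37 degrees C. Pin-transfer compounds, 11-point titration. Incubate 48 h. Add CellTiter-Glo, 15 min RT, read luminescence.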

The nature of test [10]: qHTS of pediatric cancer cell lines to identify multiple opportunities for drug repurposing: Confirmatory screen for BT-12 cells (AID 1347112). Also: nearly all actives have a fitted effect of over 55% in size. A digest of the protocol: as §2
A short description of test [11]: qHTS of pediatric cancer cell lines to identify multiple opportunities for drug repurposing: Confirmatory screen for LAN-5 cells (AID 1347113). Also: nearly all actives have a fitted effect of over 65% in size. A digest of the protocol:
as §2

A short description of test [12]: qHTS of pediatric cancer cell lines to identify multiple opportunities for drug repurposing: Confirmatory screen for DAOY cells (AID 1347114). Also: nearly all actives have a fitted effect of over 65% in size. A digest of the protocol:
(§3)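 Viability measured as metabolically active cells via CellTiter-Glo luminescence following 48 hours of compound exposure, 11-point dilutions in confirmatory testing. 500-1,000 cells/well plated 5 hours before dosing; controls were DMSO and 2.3 µM bortezomib.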

A short description of test [13]: qHTS of pediatric cancer cell lines to identify multiple opportunities for drug repurposing: Confirmatory screen for SJ-GBM2 cells (AID 1347116). Also: nearly all actives have a fitted effect of over 60% in size. A digest of the protocol: as §3
Test [14] can be described thus: qHTS of pediatric cancer cell lines to identify multiple opportunities for drug repurposing: Primary screen for RD cells (AID 1347104). Also: nearly all actives have a fitted effect of over 55% in size. A digest of the protocol:
as §1

Test [15] in a line: qHTS of pediatric cancer cell lines to identify multiple opportunities for drug repurposing: Primary screen for MG 63 (6-TG R) cells (AID 1347105). Also: nearly all actives have a fitted effect of over 50% in size. Summed up:
as §1

Test [16] in a line: qHTS of pediatric cancer cell lines to identify multiple opportunities for drug repurposing: Primary screen for Rh41 cells (AID 1347108). Also: nearly all actives have a fitted effect of over 70% in size. Summed up:
as §1

Test [17] is described as follows: qHTS of pediatric cancer cell lines to identify multiple opportunities for drug repurposing: Confirmatory screen for A673 cells (AID 1347110). Summed up:
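Cells plated at 500-1,000/well were treated five hours later with multi-point dilutions up to 46 µM final. After two days, CellTiter-Glo was added and luminescence read.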

A short description of test [18]: qHTS of pediatric cancer cell lines to identify multiple opportunities for drug repurposing: Confirmatory screen for NB-EBc1 cells (AID 1347115).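 Also: cells exposed to compound for 48 h before the viability read; nearly all actives have a fitted effect of over 45% in size.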 A digest of the protocol: as §2
Test [19] in a line: qHTS of pediatric cancer cell lines to identify multiple opportunities for drug repurposing: Primary screen for OHS-50 cells (AID 1347103). Also: nearly all actives have a fitted effect of over 40% in size. A digest of the protocol:
as §2

The nature of test [20]: qHTS of pediatric cancer cell lines to identify multiple opportunities for drug repurposing: Confirmatory screen for NB1643 cells (AID 1347109). Also: nearly all actives have a fitted effect of over 45% in size. A digest of the protocol:
as §2
Potency is read from the fitted curve at half-maximal effect.

`COc1cccc(-c2ccc(NC(=O)C3=C(C(=O)O)CCC3)c(F)c2)c1`: the Potency in test [1] was 13200 nM (active); in test [2], 24100 nM (active); in test [3] it was 5260 nM (active); in test [4], 13200 nM (active); in [5] it was 19300 nM (active); in test [9], 2930 nM (active). In [13], the Potency was 1170 nM (active). The Potency entry in [6], in test [7], in test [8], in test [10], in test [11] and in test [12] was “inactive” each time.
Regarding `CCc1c2c(nc3ccc(O)cc13)-c1cc3c(c(=O)n1C2)COC(=O)[C@]3(O)CC`, the Potency in [1] was 18.7 nM (active); in [2], 152 nM (active); in test [3], 23.5 nM (active); in [4], 1 nM (active); in [5] it was 193 nM (active); in [6], 105 nM (active). Also, the Potency was 372 nM (active) in test [14]; 18.7 nM (active) in test [15]; 132 nM (active) in test [8]; 235 nM (active) in test [16]; 65.7 nM (active) in test [17]; 2610 nM (active) in test [10]. In addition, in [18], the Potency was 1 nM (active). Also, the Potency entry in [13] is “inactive”.
`COc1ccc(-c2cc3c(C)nc(N)nc3n(C3CCC(OCCO)CC3)c2=O)cn1` (stereo not drawn): the Potency is 187 nM (active) in test [1]; 2410 nM (active) in test [2]; 166 nM (active) in test [3]; 469 nM (active) in test [4]; 93.5 nM (active) in test [6]; 7.7 nM (active) in [19]. Moreover, the Potency in [14] was 187 nM (active); in [15], 18.7 nM (active); in test [8], 4180 nM (active); in [16] it was 118 nM (active); in test [17] it was 1170 nM (active). Further, the Potency result in [20], in [10], in test [11], in test [12], in test [18] and in test [13] was “inactive” each time.
For `NC(=O)Nc1cc(-c2cccc(F)c2)sc1C(=O)N[C@H]1CCCNC1`, the Potency in test [1] was 1320 nM (active); in test [2] it was 1710 nM (active); in [3], 526 nM (active); in [4] it was 469 nM (active); in test [6], 13200 nM (active); in test [19] it was 172 nM (active). The Potency in test [14] is 3720 nM (active); in [15], 7430 nM (active); in test [8] it was 833 nM (active); in [16], 1870 nM (active); in [20], 928 nM (active); in test [9], 414 nM (active). Further, the Potency in test [11] was 827 nM (active); in test [12] it was 2330 nM (active); in test [18], 1650 nM (active); in test [13], 1040 nM (active). The Potency entry in test [7] and in [10] was “inactive” throughout.
Regarding `Cc1cc(Nc2nc(N[C@@H](C)c3ccc(F)cc3)c(C#N)cc2F)n[nH]1`, the Potency in test [1] is 2350 nM (active); in [2] it was 3410 nM (active); in test [3], 935 nM (active); in [4] it was 418 nM (active); in [6], 5900 nM (active); in test [15] it was 3720 nM (active). The values for the Potency in test [7] and in test [16] were 14800 nM (active) and 5900 nM (active), respectively. Also, the Potency entry in test [5] is “inactive”.
As for `Cc1[nH]nc2ccc(-c3cncc(OC[C@@H](N)Cc4ccccc4)c3)cc12`, the Potency in [1] is 2960 nM (active); in test [2], 1520 nM (active); in test [3], 935 nM (active); in [4], 372 nM (active); in test [5], 1720 nM (active); in test [6], 3320 nM (active). Also, the Potency in [14] was 3320 nM (active); in test [15], 2960 nM (active); in test [16], 4690 nM (active); in [20], 1170 nM (active); in test [17] it was 1510 nM (active); in test [9], 2330 nM (active). The Potency in [10] is 9270 nM (active); in test [11], 3290 nM (active); in [12] it was 4270 nM (active). Also, the Potency result in test [8] was “inactive”.
Take `CC1(C)CC(=O)c2c(C(F)(F)F)nn(-c3ccc(C(N)=O)c(NC4CCC(OC(=O)CN)CC4)c3)c2C1` (stereo not drawn): the Potency was 264 nM (active) in test [1]; 482 nM (active) in test [2]; 235 nM (active) in [3]; 187 nM (active) in test [4]; 418 nM (active) in test [6]; 306 nM (active) in [19]. The Potency in test [14] is 187 nM (active); in test [16], 372 nM (active).
For the compound `Nc1cccc(-c2cc3c(Oc4cccc(O)c4)ncnc3[nH]2)c1`, the Potency is 1870 nM (active) in [1]; 3040 nM (active) in test [2]; 20900 nM (active) in test [3]; 11800 nM (active) in test [4]; 11800 nM (active) in test [6]; 9350 nM (active) in test [14]. For the same compound, the Potency in test [16] is 5900 nM (active). In addition, in test [7], the Potency result is “inactive”.
For `COc1cc(OC2CCN(C)CC2)ccc1Nc1ncc2c(n1)n(C1CCCC1)c(=O)n2C`, the Potency was 18700 nM (active) in [1]; 12100 nM (active) in [2]; 10500 nM (active) in [3]; 13200 nM (active) in [4]; 20900 nM (active) in [6]; 19300 nM (active) in [19]. For the same compound, the Potency in [14] is 18700 nM (active); in test [15], 23500 nM (active); in test [8], 20900 nM (active); in test [16], 18700 nM (active).

Source of the values: PubChem BioAssay (NCATS).
